Gal4-VP16 FLuc: Gal4-VP16 reporter inhibition counter-screen | Drosophila S2 Gal4-VP16 UAS-luciferase, luminescence, 20 h | Potency, µM (doses to about 53.6 µM), most hits filed as inhibitors | 310,000 tested, 3.5% active | AID 2546;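 further: Gal4-VP16 expression switched on by copper sulfate through the metallothionein promoter; nearly all actives have a fitted effect of over 50% in size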
DT40 TDP1 no CPT: qHTS for Inhibitors of human tyrosyl-DNA phosphodiesterase 1 (TDP1): qHTS in cells in absence of CPT | Potency, µM (top dose mostly 46.2 µM), actives largely listed as inhibitors | 420,000 tested, 15% active | DT40 Tdp1-/- hTDP1 cells, no CPT, ATP luminescence, 48 h; further: nearly all actives have a fitted effect of over 55% in size
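Camptothecin absent (DMSO only). Human TDP1-complemented DT40 knockout cells, 400 cells/well, 37 °C for minimum 48 hr; ATP measured via CellTiter-Glo, 30 min dark incubation, luminescence.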
RORgamma inh: inhibitors of mouse ROR gamma transcriptional activity | 310,000 tested, 5.4% active | Potency, µM (series often up to 53.6 µM), most hits filed as inhibitors | Drosophila S2 Gal4-RORgamma UAS-luciferase reporter, 20 h; further: nearly all actives have a fitted effect of over 60% in size
Target sequence (P51450 whole entry, looked up, the tested form may be a part): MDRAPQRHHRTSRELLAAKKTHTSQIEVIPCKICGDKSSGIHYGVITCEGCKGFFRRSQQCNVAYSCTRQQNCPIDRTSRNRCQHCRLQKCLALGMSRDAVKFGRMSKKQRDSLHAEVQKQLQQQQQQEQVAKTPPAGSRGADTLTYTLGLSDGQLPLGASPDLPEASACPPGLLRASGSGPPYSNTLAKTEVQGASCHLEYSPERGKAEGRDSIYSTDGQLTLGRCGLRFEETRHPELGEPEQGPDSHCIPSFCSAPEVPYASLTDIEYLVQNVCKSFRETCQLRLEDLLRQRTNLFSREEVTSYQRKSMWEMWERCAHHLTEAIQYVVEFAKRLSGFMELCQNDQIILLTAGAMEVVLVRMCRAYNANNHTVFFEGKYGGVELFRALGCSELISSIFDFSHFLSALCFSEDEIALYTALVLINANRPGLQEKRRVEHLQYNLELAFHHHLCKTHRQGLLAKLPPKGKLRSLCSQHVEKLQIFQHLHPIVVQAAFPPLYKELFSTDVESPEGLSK
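Read-out: Photinus luciferase luminescence; inhibitors lower reporter signal. Insect Schneider cells with Gal4-ROR gamma fusion under metallothionein promoter, UAS reporter; 700 uM final copper sulfate induction, 20 hr, ambient temperature.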
TDP1 cell CPT: growth inhibition of DT40 Tdp1-/-;hTDP1 cells with camptothecin (screen for TDP1 inhibitors) | chicken DT40 Tdp1-/-;hTDP1 cells + 20 nM CPT, ATP luminescence, 48 h | Potency, µM (doses to about 46.2 µM), actives largely listed as inhibitors | 420,000 tested, 12% active | AID 686979; further: nearly all actives have a fitted effect of over 55% in size
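Chicken DT40 Tdp1-/- cells stably complemented with human TDP1 were seeded at 400 cells/well in medium containing 20 nM camptothecin, exposed to pin-transferred compounds, and grown at 37 °C for at least 48 hr. Viability was read as ATP luminescence.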
LDHA inh: blocks human lactate dehydrogenase A | activity change, % (values are at about 110 or 230 µM) | purified LDHA, NADH/diaphorase-resazurin fluorescence; stronger effect = lower value | 480,000 tested, 0.15% active; in the data active means activity change below about -30%; inconclusive means mostly about -25% to -30%
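Enzyme activity of human lactate dehydrogenase 5 (2 nM; 0.06 mM NADH, 0.2 mM pyruvate, 5 min, RT) is measured via a resazurin/diaphorase fluorescence readout of residual NADH.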
IL-1B inflam inh: inflammasome signaling inhibition, IL-1 beta readout. THP-1 LPS/ATP IL-1B secretion, AlphaLISA, 16 h; stronger effect = lower value. activity change, % at 57.5 µM. 360,000 tested, 4.7% active. AID 743279; in the data active means activity change below about -50%; inconclusive means mostly about -30% to -49%
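THP-1 cells pretreated 1 hr with compounds (up to 57.5 uM final), then stimulated with LPS (250 ng/mL final) plus ATP (1.25 mM final); secreted IL-1B measured by AlphaLISA after 16 hr, decreased signal indicating inhibition.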
Numbers stand for hits; – = inactive; ? = inconclusive; · = no result shown. Only some compounds are listed: those with a hit (about 18% of all), similar ones and a draw of the others. Unless noted, the call rests on the fitted dose curve; in most records, active means well fitted curve in the direction sought with a large enough effect; inconclusive means small, poorly fitted or top-dose-only effect, or another doubt; inactive means no such curve, though single readings can be large; an effect the other way counts as inactive or inconclusive.

SMILES	Gal4-VP16 FLuc	DT40 TDP1 no CPT	RORgamma inh	TDP1 cell CPT	LDHA inh	IL-1B inflam inh
COC(=O)Nc1ccc(CNC(=O)c2ccc(C)cc2)cc1	·	·	·	·	–	·
CCCOc1ccccc1C(=O)N(Cc1ccco1)C1CCS(=O)(=O)C1 (configuration not stated)	–	18.4µM	–	?	–	–
COCCC1CCCCN1C(=O)c1cc(COc2cccc(C(C)=O)c2)on1 (configuration not stated)	?	26µM	?	23µM	–	–
Nc1ncnc(N)c1N=Nc1ccccc1	–	3.3µM	–	23µM	–	-60
COc1cccc(OC)c1C(=O)OCc1ccccc1Br	·	·	·	·	–	·
CC1=C(C(=O)Nc2ccccc2)C(c2cccc(Br)c2)NC(=S)N1 (configuration not stated)	·	·	·	·	–	·
Cn1c(=O)c(C(=O)NNC(=O)c2cccc(Cl)c2)c(O)c2ccccc21	17.8µM	13µM	14.1µM	18.4µM	–	?
COc1ccc(-c2cc(OC(=O)c3cccc(Cl)c3)c3c(C)oc(C)c3c(=O)c2)cc1OC	·	?	·	?	–	·
Nc1nc2ccc(Cl)cc2cc1C(=O)NCCc1ccc(O)cc1	·	18µM	·	?	–	–
CCOC(=O)N1CCN(C(=O)c2ccc3c(c2)N(C)C(=O)/C(=C\c2ccc(OCC)c(OC)c2)S3)CC1	–	16µM	–	?	–	?
COc1ccc(NC(=O)Cn2nnc(-c3ccccc3F)n2)cc1	–	–	–	–	–	–
C/C(CCC12CC3CC(CC(C3)C1)C2)=N\NC(N)=S	4.47µM	16.4µM	1.26µM	14.6µM	–	–
Cc1ccccc1C(=O)N1CCC(C(=O)NCC(F)(F)F)CC1	·	·	·	·	–	·
CN(Cc1cc(=O)n2ccsc2n1)Cc1nc2ccccc2c(=O)[nH]1	?	–	7.94µM	–	–	–
COc1cc(OC)cc(N(C(=O)C2COc3ccccc3O2)C(C(=O)NC2CCCCC2)c2ccc(O)cc2)c1 (configuration not stated)	?	?	–	?	–	-60
CCCn1c(-c2ccc(F)cc2)n[nH]c1=S	–	–	?	–	–	–
Cc1oc(-c2cccs2)nc1C(=O)N1CCCCC1	·	·	·	·	–	·
CC(C)NC(=O)c1c(O)c2cccc3c2n(c1=O)CCC3	?	–	?	?	–	–
CN(C(=O)COC(=O)c1ccc(=O)n(Cc2ccccc2)n1)c1ccccc1	–	18µM	–	15µM	–	–
CC[C@@H](C(=O)n1nc(C)cc1C)[C@H](NS(=O)(=O)c1ccc(C)cc1)c1ccccc1	–	20.6µM	–	?	–	–
CN(Cc1ccc(Cl)cc1Cl)C(=O)c1cc(=O)c2ccccc2o1	–	23.1µM	–	?	–	–
CCCCNC(=S)NNC(=O)C1=NN(c2cc(C)ccc2C)C(=O)CC1	–	–	?	–	–	–
CCCn1nc(C(=O)N2CC(=O)Nc3ccccc32)c2ccccc2c1=O	–	15µM	–	21µM	–	–
CC(C)(C)n1nc2c(c1NC(=O)c1ccc(Cl)c([N+](=O)[O-])c1)CS(=O)(=O)C2	–	–	–	–	–	-98
CCCCN1C2=NCCCN2c2ccccc21	–	?	–	?	–	–
SMILES	Gal4-VP16 FLuc	DT40 TDP1 no CPT	RORgamma inh	TDP1 cell CPT	LDHA inh	IL-1B inflam inh
O=C(Nc1cccc(C(=O)Nc2cccc(Br)c2)c1)c1ccccc1	–	?	?	23µM	–	–
NC(=O)c1nsc(C(=O)N(Cc2ccco2)C(C(=O)NCc2ccc(F)cc2)c2ccc(O)cc2)c1N (configuration not stated)	–	?	–	16.4µM	–	?
CC1CCCCC1NC(=O)c1ccc2c(Cl)c3c(nc2c1)CCCC3 (configuration not stated)	·	·	·	·	–	·
O=C(NC1CC(=O)N(c2ccc3c(c2)OCCO3)C1)c1ccc(S(=O)(=O)N2CCOCC2)cc1 (configuration not stated)	·	·	·	·	–	·
CC(C)(C)c1ccc(C(=O)Nc2ccc(C=C(C#N)C#N)cc2)cc1	5.6µM	12µM	5µM	16µM	–	–
COc1ccc(S(=O)(=O)c2cnc3ccc(OC)cc3c2N2CCC3(CC2)OCCO3)cc1	?	3.26µM	–	8.2µM	–	?
Cn1c(=O)c2c(ncn2CCC(=O)Nc2cc(Cl)cc(Cl)c2)n(C)c1=O	·	·	·	·	–	·
CCOC(=O)c1cc2[nH]c3ccccc3c2[n+](-c2ccc([N+](=O)[O-])cc2)c1N	?	8.2µM	–	12µM	–	-58
COc1cccc(Oc2c(C)oc3cc(OS(C)(=O)=O)ccc3c2=O)c1	·	·	·	·	–	·
CCOC(=O)c1cc(-c2ccc(OC)cc2)n(CCC(=O)NCCc2ccccc2)c1C	·	18.4µM	·	20.6µM	–	·
O=C(Nc1nc2c(s1)C(=O)CCC2)c1ccccc1	?	?	?	–	–	–
CCn1c2ccccc2c2cc(NC(=O)c3ccco3)ccc21	–	?	–	?	–	-52
CC(C)(C)C(=O)COC(=O)c1cc(-c2cccs2)nc2ccccc12	·	·	·	·	–	·
COc1cccc(-c2nc3nc(C)cc(C)n3c2Nc2c(C)cccc2C)c1	·	?	·	?	–	–
O=C(O)c1ccc(CSC(F)F)cc1	·	·	·	·	–	·
O=C(CSc1nnc2scc(-c3ccccc3)n12)Nc1nsc(-c2ccc(Cl)cc2)n1	·	21µM	·	16µM	–	–
COc1ccc(NC(=S)NC(=O)Cc2ccccc2)c(OC)c1	11µM	–	14µM	–	–	–
COC(=O)c1ccccc1C(=O)O	·	·	·	·	–	·
C=CCOn1c(=O)c(-c2cccs2)[n+]([O-])c2ccccc21	–	?	–	23.1µM	–	–
CCN(CC)S(=O)(=O)c1cccc(-c2nnc(SC(C)C(=O)NCCC3=CCCCC3)o2)c1 (configuration not stated)	–	25.9µM	–	?	–	–
CCCCC/S(CC1CC1(Cl)Cl)=N\S(=O)(=O)c1ccc(C)cc1 (configuration not stated)	–	?	–	–	–	–
O=C(Nc1ccc(-c2nnc(-c3ccco3)o2)cc1)C(c1ccccc1)c1ccccc1	–	8.2µM	–	9.2µM	–	–
CCOc1cc(NC(=O)c2ccco2)c(OCC)cc1NC(=O)Cc1ccc(OC)c(OC)c1	–	8.2µM	–	?	–	–
CCCOc1ccc(C(O)(CCC)CCN2CCCCC2)cc1 (configuration not stated)	–	23µM	–	21µM	–	–
COc1ccc(Cl)cc1NC(=O)COc1ccccc1O	·	·	·	·	–	·
O=C1Nc2cc(C(=O)NCCCN3CCCC3)ccc2S/C1=C\c1ccccc1	–	18.4µM	–	?	–	–
COc1ccccc1N1CCN(C(=O)c2ccc3c(=O)n(Cc4ccc5c(c4)OCO5)c(=O)[nH]c3c2)CC1	–	18µM	?	16µM	–	?
CCn1cc(CN2CCC(n3nccc3NC(=O)c3ccccc3OC)CC2)cn1	?	–	–	–	–	–
